Test results reported in PubChem BioAssay.
Activity calls are given as the source filed them.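 How the source made its calls, unless noted: active means inhibition of the reporter signal at or above 50%; inactive means inhibition below 50%.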

Tests used:
[1] = inhibitors of TNFa-induced NFkB p65 translocation, primary screen, imaging, HUVEC, MLSMR starter and 10KST1 sets (AID 438;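 active means inhibition above 20% together with a positive visual image hit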;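 further: compound added about 3h40 before a 20 min TNFalpha stimulation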;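 on inhibition: signal is the nuclear over cytoplasmic p65 intensity ratio per well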); details: HUVEC TNFa-induced p65 nuclear translocation; cell count: measured here: nuclei count (cytotoxicity indicator), at 2.08 µM; inhibition: at 2 µM, stronger effect = higher value, 0% TNFa-plus-vehicle, 100% no-TNFa wells
[2] = inhibitors of mutant huntingtin aggregation, primary screen, imaging, exon1htt(103Q)mCFP cells, high-content imaging (AID 483;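 active means visual image review flags a hit and inhibition of aggregation exceeds 20%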;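 further: compound exposure lasted 3 days before fixation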;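 on nuclei count: percent of the per-plate median nuclei count of sample wells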); details: exon1htt(103Q)mCFP cell line, aggregate imaging, at 2 µM; inhibition of aggregation: stronger effect = higher value; nuclei count: measured here: cell count, toxicity
[3] = inhibitors of E-selectin induction by TNFa, primary screen, imaging, HUVEC, immunofluorescence, MLSMR starter and 10KST1 sets (AID 487;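 active means visually confirmed hit in the image check and inhibition above 20%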;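 on inhibition: signal is fraction of cell area covered by stained E-selectin grains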;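 on nuclei count: 100% = median nuclei count of all wells on the same plate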); details: HUVEC TNFalpha-induced E-selectin immunofluorescence imaging, at 2 µM; inhibition: stronger effect = higher value; nuclei count: measured here: cell number, toxicity
[4] = target: Voltage-gated potassium channel subunit beta-2 (Rattus norvegicus) (UniProt P62483); assay: KvBeta enzyme negative modulators, primary screen, biochemical, NADPH fluorescence (AID 622;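 active means fluorescence slope higher than the sample average by over 3 SD, cut at about -0.22 in these data, passing the limit was not always enough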;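 further: slope of raw intensity against log time taken from 70 to 1610 s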); details: recombinant KvBeta, 4-cyanobenzaldehyde reduction, at 10 µM, stronger effect = higher value
Chain of Voltage-gated potassium channel subunit beta-2 (Rattus norvegicus) (P62483 whole entry, looked up): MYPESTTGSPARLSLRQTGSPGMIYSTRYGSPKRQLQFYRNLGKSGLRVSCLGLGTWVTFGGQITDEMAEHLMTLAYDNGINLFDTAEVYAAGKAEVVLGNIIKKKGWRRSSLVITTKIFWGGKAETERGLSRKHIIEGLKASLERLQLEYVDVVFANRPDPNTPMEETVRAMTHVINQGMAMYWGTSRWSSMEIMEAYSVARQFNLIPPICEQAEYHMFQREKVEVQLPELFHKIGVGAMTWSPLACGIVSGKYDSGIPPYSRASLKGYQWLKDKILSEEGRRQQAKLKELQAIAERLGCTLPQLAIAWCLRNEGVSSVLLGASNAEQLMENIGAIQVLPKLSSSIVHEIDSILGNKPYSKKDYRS

[5] = target: Voltage-gated potassium channel subunit beta-2 (Rattus norvegicus) (UniProt P62483); assay: KvBeta positive modulators, primary screen, biochemical, NADPH fluorescence (AID 623;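 active means NADPH fluorescence slope more negative than the mean of all samples by about 3 SD, 99.7% confidence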;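 further: fluorescence intensity change per second fitted from 20 to 320 s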); details: Recombinant KvBeta, NADPH fluorescence decrease slope, 10 min; at 10 µM; stronger effect = lower value
[6] = target: Alpha-2C adrenergic receptor (Homo sapiens) (UniProt P18825); assay: modulators of alpha2C/GIRK thallium flux, primary screen, cell-based, HEK293 alpha2C/GIRK1/2 (AID 624;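 active means fluorescence slope after compound addition differing from the mean of all screened samples at 99.7% confidence, in either direction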;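 further: slope of fluorescence ratio to pre-addition baseline per second over 15 to 24 s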); details: thallium flux BTC fluorescence, at 10 µM, actives lie on both sides
Chain of Alpha-2C adrenergic receptor (Homo sapiens) (P18825 whole entry, looked up): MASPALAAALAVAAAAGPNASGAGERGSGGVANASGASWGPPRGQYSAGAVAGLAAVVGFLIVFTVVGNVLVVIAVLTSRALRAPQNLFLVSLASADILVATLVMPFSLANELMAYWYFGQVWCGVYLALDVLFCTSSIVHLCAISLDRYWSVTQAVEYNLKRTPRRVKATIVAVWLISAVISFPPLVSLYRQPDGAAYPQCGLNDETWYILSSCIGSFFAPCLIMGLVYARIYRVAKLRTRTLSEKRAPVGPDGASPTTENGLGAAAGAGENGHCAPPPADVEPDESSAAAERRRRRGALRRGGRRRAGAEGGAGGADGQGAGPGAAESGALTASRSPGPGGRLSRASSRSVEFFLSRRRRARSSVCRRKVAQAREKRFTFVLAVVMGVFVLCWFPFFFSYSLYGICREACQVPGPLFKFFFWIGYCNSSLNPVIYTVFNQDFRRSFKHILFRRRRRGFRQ

[7] = inhibitors of Sendai virus-induced IRF3 signaling, primary screen, TLR/RLR signaling modifier project, cell-based, Sendai virus stimulus, luciferase, 10K MLSCN set (AID 602276;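 active means inhibition at or above 50% at 10 µM; inactive means inhibition below 50%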;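 further: firefly luciferase from ISG56 promoter only with Renilla not read in this screen; 0% = Sendai virus plus DMSO and 100% = medium plus DMSO without virus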); details: HEK293 RL24 IRF3 luciferase reporter, at 10 µM, stronger effect = higher value
[8] = inhibitors of poly I:C-induced TLR3 signaling, primary screen, cell-based, poly I:C stimulus, luciferase, 10K MLSCN set (AID 602277); details: HEK293-TLR3 RL24 IRF3 luciferase reporter, at 10 µM, stronger effect = higher value

Structure (SMILES)	cell count [1]	inhibition [1]	inhibition of aggregation [2]	nuclei count [2]	inhibition [3]	nuclei count [3]	fluorescence slope [4]	NADPH fluorescence slope [5]	slope [6]	inhibition [7]	inhibition [8]
Cc1c(NC(=O)C2(c3ccccc3)CCOCC2)c(=O)n(-c2ccccc2)n1C	552	11.5% (inactive)	9.2% (inactive)	90.5%	25.9% (inactive)	130%	-0.435 (inactive)	2.3e-05 (inactive)	0.00624 (inactive)	0.891% (inactive)	9.22% (inactive)
COC(=O)Nc1nc2c(C)cccc2s1	299	0.7% (inactive)	-2.9% (inactive)	95.7%	-33.7% (inactive)	101%	-0.469 (inactive)	9.8e-07 (inactive)	0.0031 (inactive)	-14.5% (inactive)	-45% (inactive)
CC(=O)c1ccccc1NS(=O)(=O)c1c(C)nn(-c2ccccc2)c1C	580	-2.4% (inactive)	2.3% (inactive)	113%	-74.1% (inactive)	92.7%	-0.308 (inactive)	-5e-05 (inactive)	0.00448 (inactive)	-4.38% (inactive)	98.9% (active)
C/C=C/COC(=O)c1[nH]c2c(c1C)C(=O)CC(c1ccc(N(C)C)cc1)C2 (centres undefined)	699	1.8% (inactive)	14.4% (inactive)	79.6%	-46.6% (inactive)	115%	-0.543 (inactive)	-2.2e-05 (inactive)	0.00679 (inactive)	-29.1% (inactive)	-68.7% (inactive)
COC(=O)c1ccc(C)c(NS(=O)(=O)c2ccc3c(c2)OCCO3)c1	263	12.5% (inactive)	22.6% (inactive)	56.8%	-60.4% (inactive)	94%	-0.393 (inactive)	-5.8e-05 (inactive)	0.00526 (inactive)	43.8% (inactive)	58.5% (active)
COc1ccc(-c2noc(CCCC(=O)O)n2)cc1	696	-7.8% (inactive)	-3.1% (inactive)	125%	-54.3% (inactive)	107%	-0.341 (inactive)	1.2e-05 (inactive)	0.00595 (inactive)	35% (inactive)	86.3% (active)
CCCn1nc(NC(=O)c2cccs2)c2cc3cc(OC)ccc3nc21	630	-6.8% (inactive)	-8% (inactive)	104%	-20.4% (inactive)	112%	-0.119 (inactive)	2.2e-05 (inactive)	0.00675 (inactive)	-4.8% (inactive)	-37.7% (inactive)
COc1ccc(-n2nnnc2SCC(=O)c2ccc(O)c(O)c2)cc1	344	-6.5% (inactive)	20.5% (inactive)	91.8%	-74.4% (inactive)	112%	-0.487 (inactive)	-0.000117 (inactive)	0.00395 (inactive)	13.7% (inactive)	16.9% (inactive)
Cc1ccc(NC(=O)c2cc(S(=O)(=O)N3CCC4(CC3)OCCO4)ccc2F)cc1	369	-3.3% (inactive)	12.5% (inactive)	102%	-43.7% (inactive)	108%	-0.441 (inactive)	3.1e-05 (inactive)	0.0033 (inactive)	-8.15% (inactive)	-22.3% (inactive)
